# Experimental data from the supplement of paper PMC8728848.
# Shown is part of a subset that was picked to be rich in the strongest signals.
# B1: rCnSL-A (Clitocybe nebularis) (protein)
# chain: VNPNLPGPNDVFVGFRGTNNIVGAIYEKDGIKDTPLNNGADAEMGPGSYITDGLFTARIFASGSAGNNPGTTATVCKIYASGVQWRGAPKGYIPVAYFGNGPTAEQRRQTYLRTLGLPGTAIRFGNLNTNPGQGPTAPRQMVVPPGPLRSLLKASCFPAADTRLPQTLHYFEKRVDWNIITAADSQTWGH
# Assays:
# Assay in all cases: glycan array binding signal (z-score within array); higher = stronger binding
# Settings in all cases: glycan notation: IUPAC condensed, linker removed
# [1] = molecular target: Gal(b1-4)GlcNAc(b1-3)Gal(b1-4)GlcNAc(b1-3)Gal(b1-4)GlcNAc(b1-3)Gal(b1-4)GlcNAc(b1-3)Gal(b1-4)GlcNAc(b1-3)Gal(b1-4)GlcNAc(b1-2)Man(a1-3)[Gal(b1-4)GlcNAc(b1-3)Gal(b1-4)GlcNAc(b1-3)Gal(b1-4)GlcNAc(b1-3)Gal(b1-4)GlcNAc(b1-3)Gal(b1-4)GlcNAc(b1-3)Gal(b1-4)GlcNAc(b1-2)Man(a1-6)]Man(b1-4)GlcNAc(b1-4)GlcNAc
# Summary of the method: (§1)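 The Consortium for Functional Glycomics database supplied 3228 glycan arrays, of which those lacking an available protein sequence were dropped. The binding signal, a within-array Z-score, was averaged across arrays of the same protein sequence and across linkers. Negative scores can be read as non-binding.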
# Gal(b1-6)Gal = molecular target: Gal(b1-6)Gal
# Summary of the method: as §1
# Gal3S(b1-3)GlcNAc = molecular target: Gal3S(b1-3)GlcNAc
# Summary of the method: as §1
# [2] = molecular target: Gal3S(b1-4)[Fuc(a1-3)]GlcNAc6S
# Summary of the method: as §1
# Gal6S(b1-3)GlcNAc = molecular target: Gal6S(b1-3)GlcNAc
# Summary of the method: as §1
# Gal6S(b1-4)Glc6S = molecular target: Gal6S(b1-4)Glc6S
# Summary of the method: as §1
# [3] = molecular target: GlcNAc(a1-3)Gal(b1-4)GlcNAc
# Summary of the method: as §1
# [4] = molecular target: GlcNAc(b1-2)Gal(b1-3)GalNAc
# Summary of the method: as §1
# [5] = molecular target: GlcNAc(b1-2)Man(a1-3)[GlcNAc(b1-4)][GlcNAc(b1-2)Man(a1-6)]Man(b1-4)GlcNAc(b1-4)GlcNAc
# Summary of the method: as §1
# GlcNAc(b1-3)Gal = molecular target: GlcNAc(b1-3)Gal
# Summary of the method: as §1
# [6] = molecular target: GlcNAc(b1-4)GlcNAc(b1-4)GlcNAc(b1-4)GlcNAc(b1-4)GlcNAc
# Summary of the method: as §1
# [7] = molecular target: Man(a1-2)Man(a1-6)[Man(a1-3)]Man(a1-6)[Man(a1-2)Man(a1-2)Man(a1-3)]Man(b1-4)GlcNAc(b1-4)GlcNAc
# Summary of the method: as §1
# [8] = molecular target: Man(a1-3)[Man(a1-6)]Man(a1-6)[Man(a1-3)]Man(b1-4)GlcNAc(b1-4)GlcNAc
# Summary of the method: as §1
# [9] = molecular target: Neu5Ac(a2-3)Gal(b1-3)GalNAc6S
# Summary of the method: as §1
# [10] = molecular target: Neu5Ac(a2-3)Gal(b1-3)GlcNAc(b1-3)Gal(b1-3)GlcNAc
# Summary of the method: as §1
# [11] = molecular target: Neu5Ac(a2-3)Gal(b1-3)[Neu5Ac(a2-6)]GalNAc
# Summary of the method: as §1
# [12] = molecular target: Neu5Ac(a2-3)Gal(b1-4)GlcNAc(b1-6)[Neu5Ac(a2-3)Gal(b1-3)]GalNAc
# Summary of the method: as §1
# [13] = molecular target: Neu5Ac(a2-3)Gal(b1-4)[Fuc(a1-3)]GlcNAc(b1-3)Gal
# Summary of the method: as §1
# [14] = molecular target: Neu5Ac(a2-6)Gal(b1-4)GlcNAc(b1-2)[Neu5Ac(a2-6)Gal(b1-4)GlcNAc(b1-6)]Man(a1-6)[Neu5Ac(a2-6)Gal(b1-4)GlcNAc(b1-2)Man(a1-3)][GlcNAc(b1-4)]Man(b1-4)GlcNAc(b1-4)GlcNAc
# Summary of the method: as §1
# [15] = molecular target: Neu5Ac(a2-6)Gal(b1-4)GlcNAc(b1-3)Gal(b1-4)GlcNAc(b1-3)[Neu5Ac(a2-6)Gal(b1-4)GlcNAc(b1-3)Gal(b1-4)GlcNAc(b1-6)]GalNAc
# Summary of the method: as §1
# [16] = molecular target: Neu5Ac(a2-6)GlcNAc(b1-4)GlcNAc
# Summary of the method: as §1
# [17] = molecular target: Neu5Ac(a2-8)Neu5Ac(a2-3)[GalNAc(b1-4)]Gal(b1-4)Glc
# Summary of the method: as §1
binder,measurement,setting,value
B1,glycan array binding signal (z-score),[1],7.72
same,glycan array binding signal (z-score),Gal(b1-6)Gal,-0.201
same,glycan array binding signal (z-score),Gal3S(b1-3)GlcNAc,-0.252
same,glycan array binding signal (z-score),[2],-0.25
same,glycan array binding signal (z-score),Gal6S(b1-3)GlcNAc,-0.309
same,glycan array binding signal (z-score),Gal6S(b1-4)Glc6S,-0.241
same,glycan array binding signal (z-score),[3],-0.253
same,glycan array binding signal (z-score),[4],-0.27
same,glycan array binding signal (z-score),[5],-0.223
same,glycan array binding signal (z-score),GlcNAc(b1-3)Gal,-0.22
same,glycan array binding signal (z-score),[6],-0.217
same,glycan array binding signal (z-score),[7],-0.138
same,glycan array binding signal (z-score),[8],-0.237
same,glycan array binding signal (z-score),[9],-0.234
same,glycan array binding signal (z-score),[10],-0.25
same,glycan array binding signal (z-score),[11],-0.305
same,glycan array binding signal (z-score),[12],-0.165
same,glycan array binding signal (z-score),[13],-0.229
same,glycan array binding signal (z-score),[14],-0.269
same,glycan array binding signal (z-score),[15],0.406
same,glycan array binding signal (z-score),[16],-0.287
same,glycan array binding signal (z-score),[17],-0.246
